CHT allo act – CHT positive allosteric modulators, primary screen, cell-based, membrane potential dye, choline EC20. AID 488977, 2010. actives 0.49% (n = 310,000). CHT-expressing cells; active compounds read high; LV-AA mutant CHT in HEK293 cells. B-score at 10 µM. High affinity choline transporter 1 (Homo sapiens), Q9GZV3;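 active = initial fluorescence not abnormally high and integrated response B-score, plate-corrected, over 3 SD above library mean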
ANO1 block – TMEM16A chloride channel inhibitors, primary screen, cell-based, HTS | Anoctamin-1 (Mus musculus), Q8BHY3 | HEK293 TMEM16A/YFP iodide influx fluorescence, ionomycin | normalized B-score (activity score, 25-100; higher = stronger inhibition) at 10 µM | actives 1.2% (n = 310,000);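 active = ratio plate-corrected score three or more library SD toward inhibition, starting fluorescence score within five deviations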;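 note: score derived from kinetic fluorescence span divided by baseline fluorescence per well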
PHOSPHO1 inh – PubChem AID 1565; Phosphoethanolamine/phosphocholine phosphatase (Homo sapiens), Q8TCT1; recombinant PHOSPHO1, absorbance phosphatase assay; inhibition, % at 13.3 µM; actives 1.1% (n = 290,000); in the data active = inhibition above about 60%
HDAC3 inh – HDAC3 deacetylase inhibitors, primary screen, biochemical, fluorescence, cell-free homogeneous; AID 2718, 2010; Histone deacetylase 3 (Homo sapiens), O15379; actives 0.15% (n = 320,000); inhibition, % at 8.3 µM; recombinant HDAC3, fluorogenic peptide/trypsin coupled; in the data active = inhibition above about 26%, passing the limit was not always enough; inconclusive = no clear call, values can overlap the other calls
Target sequence (O15379 whole entry, looked up): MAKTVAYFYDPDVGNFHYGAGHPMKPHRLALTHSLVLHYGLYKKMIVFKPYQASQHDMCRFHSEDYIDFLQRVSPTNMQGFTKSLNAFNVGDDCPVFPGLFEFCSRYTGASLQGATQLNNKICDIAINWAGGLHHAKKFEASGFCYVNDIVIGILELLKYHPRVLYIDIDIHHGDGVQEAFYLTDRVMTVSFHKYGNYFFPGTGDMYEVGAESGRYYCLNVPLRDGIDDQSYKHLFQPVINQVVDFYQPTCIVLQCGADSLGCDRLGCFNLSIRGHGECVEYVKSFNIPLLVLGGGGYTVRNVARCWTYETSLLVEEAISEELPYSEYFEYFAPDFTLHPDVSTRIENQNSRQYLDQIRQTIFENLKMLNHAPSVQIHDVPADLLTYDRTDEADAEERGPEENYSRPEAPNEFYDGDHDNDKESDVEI
CHT inh – inhibitors of human choline transporter CHT; High affinity choline transporter 1 (Homo sapiens), Q9GZV3; CHT-expressing cells, membrane potential dye, choline response; active compounds read low; B-score at 10 µM; actives 0.86% (n = 310,000); AID 488975, 2010;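 active = B-score over 3 SD under the library average, and starting fluorescence ratio not unusually high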;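 note: choline stimulus applied at its EC90 after an EC20 pre-addition; B-score computed on integrated fluorescence ratio after choline addition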
TMEM16A act – TMEM16A chloride channel activators or potentiators, primary screen, cell-based, HTS. Anoctamin-1 (Mus musculus), Q8BHY3. HEK293 TMEM16A/YFP-H148Q/I152L, iodide quench fluorescence; active compounds read low. B-score at 10 µM. actives 0.3% (n = 340,000). AID 623877, 2012;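 active = fluorescence-ratio B-score plate-corrected deviation score at least 3 library SD below zero, with starting fluorescence score within 5 deviations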;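 note: channel opened by trigger with iodide after compound preincubation; score built on the fluorescence ratio of max minus min over baseline; more negative score means more quench and so TMEM16A activation or potentiation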
Numbers without * were called inactive; i = inactive; ? = inconclusive; · = not tested or not shown. Rows were chosen to be rich in hits. Some 3.2% of all compounds tested hit in one or more screens of this group.

SMILES	CHT allo act	ANO1 block	PHOSPHO1 inh	HDAC3 inh	CHT inh	TMEM16A act
CN(C1CCCCC1)S(=O)(=O)c1ccc2c(c1)c(=O)c(C(=O)NCCCN1CCCC1)cn2C	i	i	5	7	i	i
C=C1c2ccccc2NC(=O)N1c1ccc(C)cc1	i	i	6	-3	i	i
O=C(O)/C(=C\c1ccc(Cl)cc1)c1ccc(F)cc1	i	i	11	-4	i	i
CCOC(=O)C1(Cc2cccc(Cl)c2)CCCN(C(=O)c2ccoc2C)C1 (stereo not drawn)	i	i	61*	0	i	i
CC1CCN(C(=O)C2CCCN(S(=O)(=O)c3ccc4c(c3)CC(C)N4C(=O)C3CC3)C2)CC1 (stereo not drawn)	i	i	25	2	i	i
COc1ccc(S(=O)(=O)N2CCC(Nc3ccccc3Cl)CC2)cc1	i	i	61*	-8	i	i
CC(=O)Nc1ccc(C(=O)CSc2nnc(-c3ccc(O)cc3)n2CC2CCCO2)cc1 (stereo not drawn)	i	i	65*	5	i	i
C=CCSCC1Nc2cc(Cl)c(S(N)(=O)=O)cc2S(=O)(=O)N1 (stereo not drawn)	i	i	·	-3	i	i
Cc1ccc(S(=O)(=O)N2CCC(=O)N(C(COCc3ccc(C(F)(F)F)cc3)Cc3ccccc3)CC2)cc1 (stereo not drawn)	i	i	-11	-2	i	-34*
COc1cc(/C=C2/S/C(=N/S(=O)(=O)c3ccccc3)NC2=O)c([N+](=O)[O-])cc1OC	i	i	71*	15	i	i
Cc1ccc(C)c(N(C)C(=O)c2coc(=O)c3ccccc23)c1	i	i	24	5	i	i
CC(=O)Nc1ccc(S(=O)(=O)N2CCC(C(=O)NCCC(=O)NCc3ccncc3)CC2)cc1	i	i	-140	3	i	i
OC(CN1c2ccccc2Sc2ccccc21)Cn1nnc2ccccc21 (stereo not drawn)	i	100*	-7	-2	i	i
O=C(CSc1nnnn1C1CCCC1)N1CCCc2ccccc21	i	i	-37	0	i	i
CCN(CC(=O)Nc1c(F)cccc1F)C(=O)CCCc1cccs1	·	·	·	-3	·	-39*
Cc1ccc(O)c(-c2[nH]ncc2C(=O)c2ccc(Cl)cc2)c1	i	i	35	0	i	i
COC(=O)c1sc(S(=O)(=O)Nc2ccc(C)c(C)c2)c(C(=O)OC)c1C	i	i	6	-5	i	i
COc1cccc(NC(=O)CN2C(=O)COc3ccc(Cl)cc32)c1	i	i	0	6	i	i
Cc1ccc(NC(=O)CN(C)CC(=O)Nc2cccc(F)c2)cc1S(=O)(=O)N1CCCCCC1	i	25*	-30	-11	i	i
CCCCCC(=O)N/N=C/c1cc(Br)c(O)c(OC)c1	i	i	-3	-5	i	i
CCc1ccc(N2CCN(CCNC(=O)Nc3ccccc3)CC2)cc1	i	i	·	5	i	i
Cc1cc(NC(=O)CSc2nncn2N)no1	i	i	-17	-11	i	i
COC(=O)c1ccc(CSc2nc3ccc(Cl)cc3[nH]2)o1	i	i	35	7	i	i
COc1ccccc1CNS(=O)(=O)c1ccc2c(c1)CC(C)N2C(=O)C1CCC1 (stereo not drawn)	i	25*	-16	1	i	i
Cn1c(N2CCN(c3ccccn3)CC2)nc2c1c(=O)n(Cc1ccc(Cl)cc1)c(=O)n2C	i	100*	-18	·	i	i
SMILES	CHT allo act	ANO1 block	PHOSPHO1 inh	HDAC3 inh	CHT inh	TMEM16A act
CC(C)Cn1c(SC(C)C(=O)NCC2CCCO2)nc2ccc(Cl)cc2c1=O (stereo not drawn)	·	·	·	-1	·	-25*
Cc1cccc(N2CCN(C(=O)CCNS(=O)(=O)c3ccc4c(c3)oc(=O)n4C)CC2)c1C	i	i	63*	-1	i	i
CCOc1ccc(NC(=O)C(=O)NCc2ccncc2)cc1	i	i	68*	3	i	i
Cc1c(-c2ccc(F)cc2)[n+](=O)c2c(n1[O-])CCCCC2	i	i	-8	7	i	-6.9*
COc1cc(NC(=O)CN2CCC(Cc3ccccc3)CC2)c(C)cc1[N+](=O)[O-]	i	i	-2	-8	i	i
Cc1c(CCOC(=O)C23CC4CC(CC(C)(C4)C2)C3)sc[n+]1CC(=O)c1ccccc1	i	i	21	4	i	i
COC(=O)[C@@H]1[C@@H](C#N)C2(c3ccccc3-c3ccccc32)N(c2ccc(Cl)cc2)N1C#N	i	25*	3	1	i	i
COc1ccc(C(=O)NCc2nnc(SCC(=O)NO)n2Cc2ccccc2)cc1	i	i	-23	91*	i	i
O=C(Nc1ccccc1O)c1ccc(Cl)cc1	i	i	-10	91*	i	i
CNC(CC(=O)c1ccc([N+](=O)[O-])cc1)C(Cl)(Cl)Cl (stereo not drawn)	i	25*	-15	3	i	i
CC(=O)Nc1ccc(S(=O)(=O)NCCc2cc3ccc(C)c(C)c3[nH]c2=O)cc1	i	i	63*	0	i	i
Cc1nc2ccc(NS(=O)(=O)c3ccccc3Cl)cc2s1	·	·	·	-3	·	i
CC=CC1OCC(CC)C(CCC)O1 (stereo not drawn)	·	·	·	·	·	i
COC(=O)c1ccc(Cn2c(O)c(N=NC(N)=S)c3ccccc32)o1	i	i	42	39*	i	i
CCCOc1ccc(CCc2n[nH]c(=S)n2Cc2ccccc2)cc1	i	i	79*	22	i	i
Cc1ccc(S(=O)(=O)c2c(N)n(CCC(C)C)c3nc4ccccc4nc23)cc1	i	i	6	-14	i	i
O=C(NCCCSc1ccccc1)c1cc(Cl)ccc1O	i	100*	20	-11	i	i
CC[C@H](C)Cc1cn([C@@H](CCCN=C(NC(=O)OC(C)(C)C)NC(=O)OC(C)(C)C)C(=O)NCCCCCCCCCCC(=O)N2CCN(C(=O)OC(C)(C)C)CC2)nn1	i	i	·	28*	i	i
CCOC(=O)/C(C(N)=NCC(C)C)=C(/O)c1ccccc1	i	i	61*	4	i	i
O=C(Nc1ccc(C(O)(C(F)(F)F)C(F)(F)F)cc1)c1ccc(Cl)c([N+](=O)[O-])c1	i	100*	-2	14	i	i

Screening results (PubChem BioAssay)
